Compound activity as filed in PubChem BioAssay.
GDH-TPI counter-1: counter-screen for M. tuberculosis FBA inhibitors: GDH-TPI coupled enzymes | GDH-TPI coupled enzyme counterscreen, NADH absorbance | inhibition, % at 4.8 µM | 360,000 tested, 1.2% active; in the data active means inhibition above about 30%;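 further: 0% = DMSO wells and 100% = wells lacking the enzyme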
Mtb hypoxia rep: inhibitors of hypoxia-regulated fluorescent reporter in Mycobacterium tuberculosis. AID 1159583. fluorescence inhibition, % (concentration not given with the values). 300,000 tested, 0.1% active. M. tuberculosis hypoxia-regulated fluorescent reporter, fluorescence; in the data active means fluorescence inhibition mostly above about 23%, no sharp cut-off; inactive means mostly below about 17%
Mtb FBA inh: inhibits M. tuberculosis FBA enzyme; P9WQA3; purified M. tuberculosis FBA, fluorescence read-out; inhibition, % at 1 µM; 360,000 tested, 2.3% active; AID 588726;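 further: 0% = vehicle and 100% = reference inhibitor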
Target sequence (P9WQA3 whole entry, looked up): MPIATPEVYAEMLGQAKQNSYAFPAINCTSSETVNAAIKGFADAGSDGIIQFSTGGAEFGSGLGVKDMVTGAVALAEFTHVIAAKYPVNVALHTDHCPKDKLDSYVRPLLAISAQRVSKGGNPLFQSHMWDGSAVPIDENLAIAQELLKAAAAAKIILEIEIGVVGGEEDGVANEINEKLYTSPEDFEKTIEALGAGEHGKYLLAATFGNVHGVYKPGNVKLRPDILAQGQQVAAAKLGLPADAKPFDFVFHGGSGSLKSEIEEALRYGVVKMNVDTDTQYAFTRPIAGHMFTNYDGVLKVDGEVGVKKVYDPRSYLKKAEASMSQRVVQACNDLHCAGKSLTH
Mtb BioA inh: blocks M. tuberculosis BioA enzyme activity | purified M. tuberculosis BioA enzyme, plate reader | inhibition, % at 9.99 µM | 360,000 tested, 0.096% active; in the data active means inhibition above about 40%
FadD28 FP inh: blocks FadD28 binding to the bisubstrate probe; fluorescence polarization; inhibition, % at 12.5 µM; 360,000 tested, 0.22% active; AID 588549; in the data active means inhibition above about 8.5%, passing the limit was not always enough
Mtb FBA confirm: Mtb FBA inhibition, confirmed. inhibition, % at 1 µM. 5,600 tested, 78% active. shares compounds with Mtb FBA inh. purified M. tuberculosis FBA, fluorescence read-out;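 further: 0% = vehicle wells and 100% = reference inhibitor wells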
GDH-TPI counter-2: GDH-TPI inhibition counter-screen for FBA inhibitors | shares compounds with Mtb FBA inh | GDH-TPI coupled enzyme counterscreen, fluorescence | inhibition, % at 1 µM | 5,600 tested, 81% active | AID 652141; in the data active means inhibition above about 10%
GDH-TPI dose: counter-screen for M. tuberculosis FBA inhibitors: GDH-TPI dose response. GDH-TPI coupled enzyme assay, fluorescence, artifact counterscreen. IC50, µM. shares compounds with Mtb FBA inh. 170 tested, 79% active; call rule not given here
Starred values were filed as active, the others as inactive; . = no result given; + = active, no number. An excerpt weighted towards active compounds, which were near 2.9% of everything screened. Unless noted, no stated cut-off is given here; in the data, active means inhibition above about 27%; inactive means the rest.

SMILES	GDH-TPI counter-1	Mtb hypoxia rep	Mtb FBA inh	Mtb BioA inh	FadD28 FP inh	Mtb FBA confirm	GDH-TPI counter-2	others
CCOC(=O)CNC(=O)N1Cc2cc(-c3cccc(F)c3)ccc2-n2nncc2C1	.	.	-2.4	4.2	-11.0	.	.
CCOC(=O)c1cc2c(=O)n3ccccc3nc2n(Cc2ccco2)c1=NC(=O)c1ccc(OC)cc1OC	16.0	3.1	103.9*	.	-5.1	91.3*	88.1*
Cc1ccc(C(=O)NNC(=O)c2ccc(NS(=O)(=O)c3cccs3)cc2)s1	7.2	3.7	-0.9	0.9	2.5	.	.
C[C@H](CO)N1C[C@H](C)[C@@H](CN(C)C(=O)C2CCOCC2)Oc2ncc(-c3ccccc3F)cc2C1=O	.	.	.	-8.0	.	.	.
CCS(=O)(=O)NCC[C@@H]1CC[C@H](NC(=O)Cc2ccccn2)[C@@H](CO)O1	.	.	.	1.3	.	.	.
Cn1cncc1C#Cc1ccc2cc(CCO)oc(=O)c2c1	16.7	0.9	34.4*	0.5	-5.3	+	+
COCC(=O)Nc1ccc2c(c1)C(=O)N(C)C[C@H](OC)[C@H](C)CN(CCC(F)(F)F)[C@@H](C)CO2	.	.	.	-0.6	.	.	.
COc1ccc(N2C(=O)/C(=C/c3ccc(N(C)C)o3)C(=O)NC2=S)cc1	7.6	8.3	-9.9	-6.1	2.5	.	.
O=C(CSc1cccc2cccnc12)N1CCCC1	5.4	.	32.8*	.	-0.9	140.5*	107.6*
CCC(=O)N1[C@@H]2c3ccc(-c4ccccc4)c(=O)n3C[C@H]1[C@H](CO)[C@H]2C(=O)N1CCN(C)CC1	.	.	.	-0.3	.	.	.
Cc1ccc(-c2nc3cc(NC(=O)C(C)C)ccc3o2)cc1C	17.8	-18.0	44.9*	0.1	-2.2	50.4*	34.7*
C[C@@H]1CN([C@@H](C)CO)C(=O)c2cc(C#Cc3cccnc3)cnc2O[C@H]1CN(C)C(=O)CN(C)C	.	.	.	2.4	.	.	.
CNCc1cc(Cl)cc(OC)c1OC(C)C	0.0	14.2	65.0*	.	-1.1	78.9*	86.0*
Cc1coc2c1c(C)cc1oc(=O)c(CC(=O)NCC(=O)NCC(=O)O)c(C)c12	19.8	5.7	93.4*	-2.8	-1.9	+	+
O=C(COc1ccc2c3c(c(=O)oc2c1)CCCC3)N1CCN(c2ccc(F)cc2)CC1	5.6	7.9	3.8	2.2	-0.9	.	.
C[C@H](CO)N1C[C@H](C)[C@H](CN(C)Cc2ccc(-c3ccccc3)cc2)Oc2c(NC(=O)NC3CCCCC3)cccc2C1=O	.	.	.	-3.0	.	.	.
O=C(NCCc1cn2ccccc2n1)C1CCCCC1	3.9	4.9	27.4*	-0.1	0.9	109.2*	80.0*
CCN(CC)c1ccc(C=NN2CCN(Cc3ccc(C)cc3)CC2)cc1	.	-7.4	.	.	.	.	.
O=C(C[C@H]1CC[C@@H]2[C@H](COC[C@H](O)CN2C(=O)c2ccccc2F)O1)NCc1ccc(-c2ccccc2)cc1	.	.	.	-1.0	.	.	.
COc1ccccc1C1CN(c2ccccc2)N=C1c1cccs1 (stereo not given)	6.6	15.6	84.7*	-0.3	-3.0	4.3	-4.5
O=C(Nc1ccc(Cl)c(Cl)c1)Nc1ccccc1C(=O)O	-1.3	0.0	52.5*	2.1	-7.8	34.5*	19.4*
C[C@@H]1CCCCO[C@H](CN(C)C(=O)Cc2ccccc2)[C@H](C)CN([C@H](C)CO)C(=O)c2cc(NC(=O)c3ccncc3)ccc2O1	.	.	.	-0.7	.	.	.
CC(C=NNC(=O)c1cccnc1)c1ccccc1 (stereo not given)	.	7.3	.	.	.	.	.
COc1ccc(S(=O)(=O)Nc2cccc3c2O[C@H](CN(C)C(=O)Nc2ccc(C(F)(F)F)cc2)[C@H](C)CN([C@H](C)CO)C3=O)cc1	.	.	.	16.4	.	.	.
CCN(CC(=O)Nc1c(F)cccc1F)C(=O)Cc1csc(-c2ccc(OC)c(OC)c2)n1	-5.9	14.6	44.5*	1.5	-3.2	68.3*	55.7*
SMILES	GDH-TPI counter-1	Mtb hypoxia rep	Mtb FBA inh	Mtb BioA inh	FadD28 FP inh	Mtb FBA confirm	GDH-TPI counter-2	others
Cc1nn(-c2ccccn2)c2c1-c1nc(N)ncc1CC2	3.9	.	30.4*	1.9	-2.8	9.4	-1.4
CCOc1ccc(C2C=C(c3ccc(F)cc3)Nc3ncnn32)cc1 (stereo not given)	13.5	19.0	31.1*	0.7	-3.7	146.3*	100.0*
Cc1cc(C)cc(Oc2coc3cc(O)ccc3c2=O)c1	0.8	5.7	24.4	4.5	-2.9	.	.
COc1ccc(OCC(=O)Nc2cc(-c3nn(C)c(=O)c4ccccc34)ccc2N2CCOCC2)cc1	-1.6	-1.9	27.3*	.	-0.3	6.4	-2.5
CC(C)CCNC(=O)c1cc(-c2ccco2)nc2ccccc12	20.4	8.1	111.2*	1.1	-1.4	+	+
CCc1cc(=O)oc2cc(C)cc(OCC(=O)NC(Cc3c[nH]c4ccc(O)cc34)C(=O)O)c12 (stereo not given)	8.3	.	12.4	0.9	0.8	.	.
C1=C[C@@H]2CCN(Cc3ccccc3)Cc3cccc(c32)C1	18.3	.	28.1*	-3.1	0.6	+	+
CCOc1ccc(-c2cc(C(=O)N3CCN(C)CC3)c3ccccc3n2)cc1	19.0	-4.8	92.5*	-0.6	0.1	-7.5	-6.1
O=C(C[C@@H]1C=C[C@@H](NC(=O)Nc2cc(F)ccc2F)[C@H](CO)O1)NCCCN1CCOCC1	.	.	.	1.6	.	.	.
O=C(O)CCn1c(-c2ccccc2)cc2ccccc21	-4.9	-7.5	57.8*	.	-3.1	25.4	15.9*
Cc1noc(/C=C/N(C)C)c1S(=O)(=O)N1CCCC(C(=O)NCCC2=CCCCC2)C1 (stereo not given)	46.1*	-4.2	-0.6	-1.6	-0.5	.	.
Cc1oc2ccc(OC(C(=O)O)c3ccccc3)cc2c1C(=O)O (stereo not given)	3.0	14.9	3.4	-1.0	-0.4	.	.
O=C(Cc1ccccc1)NNC(=O)Nc1ccc(Cl)c(Cl)c1	-5.2	6.0	1.6	.	-1.1	.	.
